NFkB transloc inh = blocks IL-1B driven NFkB nuclear translocation in HUVEC cells; HUVEC IL-1B NFkB p65 nuclear translocation imaging; inhibition, % at 2 µM; hit rate 0.43% among 94,000;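 active = inhibition above about 30% together with a positive call from visual inspection of the well image, limit read from the data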;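 also: nuclear over cytoplasmic p65 intensity ratio measured by imaging; 0% = IL-1B stimulated DMSO wells and 100% = unstimulated DMSO wells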
HUVEC tox IL1B = HUVEC cytotoxicity counter-screen, IL-1B stimulated. AID 845. cell count reduction, % at 2 µM. HUVEC cell count loss, Hoechst imaging. hit rate 0.41% among 94,000;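 active = cell count reduction more than 3 SD above the screen-wide mean, cut at about 70% in these data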;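 also: normalized per plate to untreated control cells as the no-loss baseline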
NFkB transloc pot = enhances IL-1B driven NFkB nuclear translocation | HUVEC IL-1B NFkB p65 nuclear translocation imaging | activation, % at 2 µM | hit rate 0.3% among 94,000;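 active = activation above 40%, about the mean plus 3 SD, also judged a hit on visual image review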;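 also: percent activation is computed from the nuclear over cytoplasmic p65 intensity ratio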
INS promoter inh = TRM-6 insulin promoter activity inhibition; TRM-6 cells (human fetal islet line), insulin promoter-eGFP reporter, imaging; reporter expression induced with tamoxifen; inhibition, % at 2 µM; hit rate 0.9% among 130,000;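 active = inhibition above the mean plus 3 SD, with well images judged a real hit on visual review, cut at about 60% in these data, passing the limit was not always enough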
Active calls of the source: *; i = inactive; nt = no result shown. Most compounds without a hit are left out; they make up all but 1.3% or so of the library.

SMILES | NFkB transloc inh | HUVEC tox IL1B | NFkB transloc pot | INS promoter inh
Clc1ccc(NNc2ccnc3cc(Cl)ccc23)cc1 | 6 | -2 | -6 | -27
CCCCOc1ccc(C(=O)NCCCC(=O)N2CCCCC2)cc1 | -23 | -78 | 23 | 60
COc1cccc(-c2csc3nc[nH]c(=O)c23)c1 | -33 | -35 | 33 | 89*
CCOc1ccc(NC(=O)c2ccccn2)cc1 | nt | nt | nt | -43
CCCn1c(SCC(=O)Nc2nc(C)cs2)nnc1-c1cccnc1 | -16 | -18 | 16 | 75*
Cc1cccc(OCCOCCSc2ncccn2)c1 | -15 | -6 | 15 | 12
O=C(NC1(C(F)(F)F)NC(=O)N(c2ccc(F)c(Cl)c2)C1=O)c1ccncc1 (stereo unspecified) | -1 | 88* | -96 | 27
CN(CCc1ccccn1)c1ncnc2[nH]ncc12 | -16 | 19 | 16 | 75*
COc1ccc(/C=N/NC(=O)CSCC(=O)Nc2ccccc2)cc1OC | 3 | 46 | -3 | 24
Cc1ccc(C(=O)c2cc([N+](=O)[O-])ccc2N2CCOCC2)c(C)c1 | 96* | 88* | -96 | -91
COc1ccc(N2CCN(c3ccc(N4C(=O)CC(C)C4=O)cc3[N+](=O)[O-])CC2)cc1 (stereo unspecified) | nt | nt | nt | 77*
Cc1ccc(S(=O)(=O)c2nc(-c3ccccc3)oc2NCc2cccnc2)cc1 | 32* | 16 | -32 | 30
C[N+]1(CCC(=O)c2ccccc2)CCCCC1 | nt | nt | nt | 64*
Cc1ccc(C(C(=O)NC2CCCC2)N(Cc2ccco2)C(=O)CCC(=O)Nc2cc(C)on2)cc1 (stereo unspecified) | 4 | -38 | -3 | i
Cn1c(=O)c2c(SCC(=O)N3CCCc4ccccc43)nc(CC(C)(C)C)nc2n(C)c1=O | -42 | 2 | 42* | nt
COc1ccc(-n2ncc3c(NCc4ccc5c(c4)OCO5)ncnc32)cc1 | nt | nt | nt | 75*
COc1ccc(-n2nnnc2SCC(=O)c2ccc3c(c2)OCCO3)cc1 | nt | nt | nt | 79*
COc1ccc(-n2c(C)cc(C(=O)Cn3c(NCCO)nc4ccccc43)c2C)cc1 | -41 | 4 | 41* | nt
NC(=O)C1(N2CCCCC2)CCN(CC(=O)Nc2ccccc2Sc2ccccc2)CC1 | 7 | 14 | -7 | nt
O=C(c1cc2ccccc2oc1=O)N1CCN(c2ccccn2)CC1 | 2 | 0 | -2 | nt
C[C@H](NS(=O)(=O)c1ccccc1)C(=O)OCC(=O)NC(=O)Nc1ccc2c(c1)OCCO2 | nt | nt | nt | -8
O=C(O)c1oc2ccccc2c1-n1cccc1 | -26 | -53 | 26 | 29
CCCn1nnc(NC(=O)c2ccc(Br)cc2)n1 | -13 | 6 | 13 | 79*
CCc1ccc(NC(=S)N2CCCCCCC2)cc1 | nt | nt | nt | 79*
CCCCOC(=O)Nc1cc(C(=O)OC)ccc1C(=O)OC | nt | nt | nt | 65*
SMILES | NFkB transloc inh | HUVEC tox IL1B | NFkB transloc pot | INS promoter inh
COc1ccc2ccccc2c1CN1CCCC(CO)C1 (stereo unspecified) | nt | nt | nt | 13
CCOC(=O)c1cc(CC)sc1/N=C/C1=C(O)CCCC1=O | nt | nt | nt | 32
Cc1ccccc1C(=O)NCC(=O)O | nt | nt | nt | -12
c1ccc2nc(-c3nc4ccccc4[nH]3)ccc2c1 | nt | nt | nt | 32
Cc1ccc(C)c(S(=O)(=O)N2C(=S)NC(=O)C2C(C)C)c1 (stereo unspecified) | -4 | 12 | 4 | 80*
CN(C)c1ncnc2c1ncn2C1OC(CO)C(O)C1O (stereo unspecified) | -11 | 3 | 11 | 92*
CC(=O)Nc1c(C(=O)N2CCN(c3ncccn3)CC2)cnn1-c1ccccc1Cl | -40 | -48 | 40* | 17
CCCCNC(=S)Nc1ccc(OC)nc1 | nt | nt | nt | 50
O=C(COC(=O)C1CC2C=CC1C2)Nc1ccccc1F (stereo unspecified) | nt | nt | nt | 6
Cc1c(Nc2ncnc3c2cnn3-c2ccccc2)c(=O)n(-c2ccccc2)n1C | -1 | 10 | 1 | 10
Cc1onc(-c2ccccc2Cl)c1C(=O)Nc1cccc(-c2nc3ncccn3c2C)c1 | -10 | 2 | 10 | 82*
N#Cc1cnc(N)c(Br)c1 | nt | nt | nt | 27
CCn1c(Sc2nc(C)nc3scc(-c4cccs4)c23)n[nH]c1=O | -6 | 2 | 6 | nt
O=C(N/N=C/c1ccc(Cl)cc1)C1CC12CCC2 (stereo unspecified) | nt | nt | nt | -15
Cc1ccc(NC(=O)C(=O)NCCN2CCN(S(=O)(=O)c3ccccc3)CC2)cc1C | nt | nt | nt | 7
Cc1[nH]c2ccccc2c1Cc1n[nH]c(=S)o1 | -46 | 13 | 46* | nt
COc1ccc(-c2cn3ccc4ccccc4c3n2)cc1 | -40 | -24 | 40* | 77*
COC(=O)C1=C(C)NC(=O)/C1=C\c1cc(C)n(-c2ccccc2C)c1C | -13 | -64 | 13 | 71*
COc1cc(C(=O)NNC(=O)c2ccc(NC(=O)C(C)(C)C)cc2)cc(OC)c1OC | nt | nt | nt | 58
O=C(O)c1ccccc1Sc1c([N+](=O)[O-])cc(C(F)(F)F)cc1[N+](=O)[O-] | nt | nt | nt | 73*
Nc1nc2ccc(O)cc2s1 | 35* | -33 | -35 | -12
COC(=O)c1cc(OC)c(OC)cc1NC(=S)N1CCN(C)CC1 | -1 | 73* | 1 | nt
O=C(c1cc(Cl)cc(Cl)c1)N1CCOCC1 | 8 | 16 | -8 | 87*
COc1ccc(O[C@H]2C=C[C@@H](c3ccccc3)O[C@@H]2COC(=O)CC/C(C)=N/OC[C@@H](O)[C@H]2O[C@@H]3OC(C)(C)O[C@@H]3[C@H]2O)cc1 | nt | nt | nt | 24
COc1cc2c(cc1OC)-c1cc(NC3CCCC3)nc(=O)n1CC2 | -21 | 12 | 21 | -29
SMILES | NFkB transloc inh | HUVEC tox IL1B | NFkB transloc pot | INS promoter inh
CC1=C(C)CC(C(=O)NNC(=O)c2csc(C)c2C)C(C(=O)O)C1 (stereo unspecified) | nt | nt | nt | -13
COc1ccc(NC2c3ncccc3C(=O)N2Cc2ccccc2)c(OC)c1 (stereo unspecified) | -16 | 90* | 16 | 53
Cc1ccc(NC(=O)C2CC(=O)n3c(nc4ccccc43)N2)cc1Cl (stereo unspecified) | nt | nt | nt | 73*
COc1ccc(Br)cc1S(=O)(=O)NCCCN1CCOCC1 | nt | nt | nt | 18
CCNc1nc(NCC)nc(N(n2cnnc2)S(=O)(=O)c2ccc(C)cc2)n1 | nt | nt | nt | 80*
CCN(C=NC1=NN(c2cccc(C(F)(F)F)c2)CC1)CC | nt | nt | nt | 62*
Cc1cc2cc(CNC(=O)Nc3ccccc3)ccc2[nH]1 | nt | nt | nt | 0
Cc1cccnc1NC(=O)COc1ccc2oc3c(c2c1)CCCC3 | 2 | -26 | -2 | -433
CC(=O)c1c(C)nc2cc(Cl)ccc2c1N | 5 | -39 | -5 | 96*
CCOc1ccc(CNC(=O)c2ccc(Sc3ccc(C)cc3)c(NC(C)=O)c2)cc1 | nt | nt | nt | -48
CC(C)(C)C(=O)Nc1nnc(Cc2ccccc2)s1 | -42 | -26 | 42* | 52
COC(=O)C1=C(C)NC(=O)/C1=C\c1cc(C)n(-c2ccccc2F)c1C | nt | nt | nt | 29
CCOC(=O)C1=NOC(CNc2ncc(C(F)(F)F)cc2Cl)C1 (stereo unspecified) | nt | nt | nt | -29
CCOc1ccc(C(=O)OCCN(CC)CC)cc1 | 0 | 10 | 0 | 80*
COC(=O)CN(c1ccc(OCc2ccccc2)cc1)S(C)(=O)=O | nt | nt | nt | -7
